Records with an inconclusive call do not appear. Active and inactive are the calls of the source. Unless noted, calls come from the whole dose curve; as a rule, active = well fitted curve in the direction sought with a large enough effect; inconclusive = small, poorly fitted or top-dose-only effect, or another doubt; inactive = no such curve, though single readings can be large; an effect the other way counts as inactive or inconclusive.
Key:
[1] = molecular target: Ubiquitin carboxyl-terminal hydrolase 1 (Homo sapiens) (UniProt O94782); assay: Inhibitors of USP1/UAF1: Pilot qHTS (AID 504865); note: nearly all actives have a fitted effect of over 35% in size; note: potency is the fitted concentration of half-maximal effect
Ubiquitin carboxyl-terminal hydrolase 1 (Homo sapiens), sequence (O94782 whole entry, looked up): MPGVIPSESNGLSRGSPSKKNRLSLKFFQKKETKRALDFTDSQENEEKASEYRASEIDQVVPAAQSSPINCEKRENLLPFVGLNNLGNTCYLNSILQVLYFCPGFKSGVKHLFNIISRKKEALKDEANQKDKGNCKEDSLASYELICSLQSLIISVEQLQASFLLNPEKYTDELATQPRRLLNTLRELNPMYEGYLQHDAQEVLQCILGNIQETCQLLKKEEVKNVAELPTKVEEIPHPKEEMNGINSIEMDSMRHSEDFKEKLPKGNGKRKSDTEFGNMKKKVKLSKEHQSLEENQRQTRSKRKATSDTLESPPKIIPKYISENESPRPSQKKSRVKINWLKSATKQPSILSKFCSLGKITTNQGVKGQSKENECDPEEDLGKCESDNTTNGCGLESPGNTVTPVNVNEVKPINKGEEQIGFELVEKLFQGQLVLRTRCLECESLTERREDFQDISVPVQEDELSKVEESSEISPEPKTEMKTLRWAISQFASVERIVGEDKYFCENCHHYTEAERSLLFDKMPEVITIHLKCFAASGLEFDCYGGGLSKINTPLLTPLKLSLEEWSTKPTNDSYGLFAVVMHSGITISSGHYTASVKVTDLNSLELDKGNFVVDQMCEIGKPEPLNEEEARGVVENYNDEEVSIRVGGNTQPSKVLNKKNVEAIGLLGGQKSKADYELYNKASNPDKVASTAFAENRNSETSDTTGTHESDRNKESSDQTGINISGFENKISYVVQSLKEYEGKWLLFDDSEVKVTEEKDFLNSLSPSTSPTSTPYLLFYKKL
In short: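 USP1/UAF1 complex (1nM) preincubated with compound 15 min at room temperature, then Ub-Rho substrate (150nM final) added. Fluorescence read kinetically at 480/540 nm, 6 reads every 60 seconds. Buffer: 50mM HEPES pH 7.8, 0.5mM EDTA, 0.1 mg/ml BSA, 1mM TCEP, 0.01% Tween-20.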

[2] = molecular target: Luciferin 4-monooxygenase (Photinus pyralis) (UniProt P08659); assay: Biochemical firefly luciferase enzyme assay for NPC (AID 624030);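 note: purified P. pyralis luciferase at 10 nM with luciferin and ATP substrate; 0% = DMSO and -100% = full luciferase inhibition by PTC124 control; nearly all actives have a fitted effect of over 70% in size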
Luciferin 4-monooxygenase (Photinus pyralis), sequence (P08659 whole entry, looked up): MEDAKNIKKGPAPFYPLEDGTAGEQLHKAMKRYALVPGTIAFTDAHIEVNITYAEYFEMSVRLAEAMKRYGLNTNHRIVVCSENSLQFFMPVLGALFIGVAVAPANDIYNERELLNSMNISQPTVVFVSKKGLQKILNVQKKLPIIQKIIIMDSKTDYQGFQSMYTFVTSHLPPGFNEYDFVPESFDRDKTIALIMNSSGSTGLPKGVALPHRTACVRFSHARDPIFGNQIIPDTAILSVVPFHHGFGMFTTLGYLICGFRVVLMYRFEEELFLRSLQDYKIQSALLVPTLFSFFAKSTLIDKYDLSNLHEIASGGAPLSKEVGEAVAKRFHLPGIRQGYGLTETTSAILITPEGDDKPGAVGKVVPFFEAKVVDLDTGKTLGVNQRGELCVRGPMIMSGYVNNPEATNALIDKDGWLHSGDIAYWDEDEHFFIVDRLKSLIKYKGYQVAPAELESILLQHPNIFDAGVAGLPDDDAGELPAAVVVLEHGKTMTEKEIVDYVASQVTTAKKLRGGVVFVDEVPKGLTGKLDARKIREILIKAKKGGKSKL
In short: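 Purified P. pyralis luciferase at 10 nM in 50 mM Tris Acetate (final), luminescence read within 5 minutes of enzyme addition to compounds. Activity normalised to PTC124 versus DMSO; concentration-response curves classed by r2, magnitude and activity.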

[3] = S16 Schwann cell viability assay (CellTiter-Glo assay) (AID 624031);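 note: native untransfected S16 rat Schwann cells; cellular ATP luminescence as a viability measure; plate controls were DMSO-treated cells for no effect and cell-free wells for full effect; nearly all actives have a fitted effect of over 70% in size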
In short: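 Concentration-effect curves come from CellTiter-Glo luminescence of S16 rat Schwann cells after 24 h compound exposure. Each reading was normalized to DMSO wells (0%) and wells without cells, and curves were ranked by r2 and response magnitude.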

[4] = S16 Schwann cell PMP22 intronic element firefly luciferase assay (AID 624032); note: nearly all actives have a fitted effect of over 30% in size; note: potency is the fitted concentration of half-maximal effect
In short: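 Rat S16 Schwann cells stably carrying firefly luciferase driven by a PMP22 intronic element, in 10% FBS, treated 24 h at 37 C. ONE-Glo luminescence normalized to PTC124 control and DMSO (0%); curves classed by r2, magnitude and activity.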

DFO2036 = assay: qHTS profiling for inhibitors of Plasmodium falciparum proliferation (AID 504749); note: nearly all actives have a fitted effect of over 60% in size; note: potency is the fitted concentration of half-maximal effect;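 for activity, negative = inhibition: 0% = DMSO vehicle and full inhibition = artemisinin control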; settings: P. falciparum in erythrocytes, SYBR Green DNA, 72 h; series mostly up to 28.7 µM
In short: (§1)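 SYBR Green fluorescence (ex 485 nm, em 535 nm) reports parasite DNA after 72 h compound exposure of infected red cells at 0.3% parasitemia, 2.5% hematocrit; signal normalized to 0.29 uM artemisinin and vehicle wells.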

PC26 = assay: as above; settings: P. falciparum in erythrocytes, SYBR Green DNA, 72 h; series mostly up to 28.7 µM
In short: as §1

[5] = S16 Schwann cell PMP22 intronic element beta-lactamase assay (AID 624044; calls by dose curve; note: nearly all actives have a fitted effect of over 15% in size; note: potency is the fitted concentration of half-maximal effect;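 for ratio activity, negative = inhibition: 0% = DMSO and -100% = potassium clavulanate positive control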); settings: S16 rat Schwann cells, PMP22 element beta-lactamase FRET, 24 h; ratio activity, negative = inhibition: at 38.3 µM (top of the series)
In short: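 Beta-lactamase reporter under a PMP22 intronic regulatory element in stable S16 rat Schwann cells; 24 h compound exposure. 460 nm blue signal normalized between DMSO (0%) and potassium clavulanate, with 535 nm FRET tracking viability; curves classed by r2 and response.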

[6] = molecular target: Cytochrome P450 3A4 (Homo sapiens) (UniProt P08684); assay: qHTS Assay for Inhibitors and Substrates of Cytochrome P450 3A4 (AID 884); note: % is set by controls: 0 for no effect and ±100 for the full control effect; nearly all actives have a fitted effect of over 50% in size
Cytochrome P450 3A4 (Homo sapiens), sequence (P08684 whole entry, looked up): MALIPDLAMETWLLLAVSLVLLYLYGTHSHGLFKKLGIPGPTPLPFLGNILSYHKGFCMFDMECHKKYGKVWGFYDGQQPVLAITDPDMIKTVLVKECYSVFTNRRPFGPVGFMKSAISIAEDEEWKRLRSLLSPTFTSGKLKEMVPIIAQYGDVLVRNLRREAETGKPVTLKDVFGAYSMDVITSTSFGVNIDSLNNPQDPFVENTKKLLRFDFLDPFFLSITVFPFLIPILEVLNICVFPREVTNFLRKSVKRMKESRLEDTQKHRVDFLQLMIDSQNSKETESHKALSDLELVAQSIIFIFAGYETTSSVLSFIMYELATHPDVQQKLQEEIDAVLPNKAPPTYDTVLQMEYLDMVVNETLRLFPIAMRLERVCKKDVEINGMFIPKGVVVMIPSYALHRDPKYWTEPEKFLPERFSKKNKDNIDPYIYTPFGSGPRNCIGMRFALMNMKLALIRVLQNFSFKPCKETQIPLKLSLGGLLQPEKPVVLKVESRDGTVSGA
In short: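 Luminescent readout of luciferin produced by CYP3A4 (20 nM) dealkylation of Luciferin-PPXE, 25 uM (its KM). NADPH-driven reaction ran 60 min at RT after 10 min compound preincubation; data scaled to 57 uM ketoconazole as 100% inhibition.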

[7] = Confirmation and Secondary Assay for Modulators of Hemoglobin Beta Chain Splicing at IVS2 654 locus (AID 910);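 note: HeLa cells stably carrying EGFP split by mutant beta-globin IVS2-654 intron; % of control where 0% means no effect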
In short: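 HeLa cells stably expressing EGFP interrupted by β-globin IVS2-654 intron, seeded overnight in Opti-MEM/2% FCS, then treated 2 days at 37 °C. Restored splicing read as total peak GFP intensity per well by laser scanning cytometry (488 nm excitation, 500–520 nm emission); 500 nM antisense PNA as control.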

[8] = Confirmation and Secondary Assay for Modulators of Hemoglobin Beta Chain Splicing at IVS2 705 locus (AID 930);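 note: HeLa cells stably expressing the EGFP-705 splicing reporter; GFP fluorescence per well restored by corrected splicing of the IVS2-705 intron in EGFP; % of control where 0% means no effect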
In short: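 Assay measures total GFP intensity per well in HeLa EGFP-705 cells after 2 days with compound; mis-splicing normally truncates EGFP, so fluorescence indicates corrected splicing.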

[9] = molecular target: Tumor susceptibility gene 101 protein (Homo sapiens) (UniProt Q99816); assay: qHTS Assay for Iinhibitors of HIV-1 Budding by Blocking the Interaction of PTAP/TSG101: Hit Validation (AID 651600); note: % is set by controls: 0 for no effect and ±100 for the full control effect; nearly all actives have a fitted effect of over 70% in size
Tumor susceptibility gene 101 protein (Homo sapiens), sequence (Q99816 whole entry, looked up, the tested form may be a part): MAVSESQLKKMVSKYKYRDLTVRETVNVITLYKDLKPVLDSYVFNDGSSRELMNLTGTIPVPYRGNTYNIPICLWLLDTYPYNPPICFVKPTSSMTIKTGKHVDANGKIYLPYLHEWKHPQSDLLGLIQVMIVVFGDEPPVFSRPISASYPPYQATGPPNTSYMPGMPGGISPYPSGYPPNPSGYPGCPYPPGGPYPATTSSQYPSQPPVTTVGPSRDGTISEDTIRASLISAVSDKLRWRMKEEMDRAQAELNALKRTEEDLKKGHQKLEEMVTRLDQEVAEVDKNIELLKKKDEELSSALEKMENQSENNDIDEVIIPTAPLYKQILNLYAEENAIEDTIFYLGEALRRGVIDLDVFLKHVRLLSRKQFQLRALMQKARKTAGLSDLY
In short: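 Fluorescence polarization binding assay: Tsg101 binding domain (10 uM final) pre-dispensed with compounds, then FITC-labeled PTAP-motif peptide (50 nM final) added; 20 min at r.t. in HEPES pH 7.5 buffer with NaCl, Tween 20, EDTA, TCEP.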

NC(C(=O)O)c1ccc(O)cc1 (stereo not given)
inactive: Potency [1] | Potency [2] | Potency [3] | Potency [4] | Potency (DFO2036) | Potency (PC26)

C=CC1CN2CCC1CC2[C@@H](O)c1ccnc2ccc(OC)cc12 (stereo not given in full)
inactive: Potency [2] | Potency [3] | Potency [5]
active: Potency [4] 32.2 µM | Potency (DFO2036) 0.708 µM | Potency (PC26) 0.239 µM

CCCC[C@H](O)c1ccccc1
inactive: Potency [1] | Potency [2] | Potency [3] | Potency [4] | Potency [5] | Potency (DFO2036) | Potency (PC26)

CC12C=CC(=O)C=C1[C@@H](F)CC1C2C(O)CC2(C)C1CC[C@]2(O)C(=O)CO (stereo not given in full)
inactive: Potency [1] | Potency [2] | Potency [3] | Potency [4] | Potency (DFO2036) | Potency (PC26)

CC(=O)NC1[C@H]([C@H](O)[C@H](O)CO)OC(C(=O)O)=C[C@H]1N=C(N)N (stereo not given in full)
inactive: Potency [2] | Potency (DFO2036) | Potency (PC26)

OC[C@@H]1O[C@](CO)(O[C@H]2O[C@H](CO)[C@@H](O)[C@H](O)[C@H]2O)[C@H](O)[C@H]1O
inactive: Potency [1] | Potency [2] | Potency [3] | Potency [5] | Potency (DFO2036) | Potency (PC26)

O=C1CC[C@H](C(=O)N[C@@H]2C[C@H]2c2ccccc2)N1
inactive: Potency [1] | Potency [2] | Potency [3] | Potency [4] | Potency [5] | Potency (DFO2036) | Potency (PC26)

CNC(=O)C(N)CSC(C)C1=C(C)c2cc3[n-]c(cc4nc(cc5[n-]c(cc1n2)c(C)c5CCC(=O)O)C(CCC(=O)O)=C4C)c(C)c3C(C)SCC(N)C(=O)NC.[Fe+2] (stereo not given)
inactive: Potency [1] | Potency [2] | Potency [3] | Potency [4] | Potency (DFO2036) | Potency (PC26)

C[C@]12CC[C@@H]3c4ccc(O)cc4CC[C@H]3[C@@H]1C[C@H](O)C2O (stereo not given in full)
inactive: Potency [2] | Potency [3] | Potency [4] | Potency (DFO2036) | Potency (PC26)

Cc1ccc(Nc2ncccc2C(=O)O)cc1C
inactive: Potency [1] | Potency [3] | Potency [4] | Potency [5] | Potency (DFO2036) | Potency (PC26)

CCN1CCN(C(=O)NC(C(=O)NC2C(=O)N3C(C(=O)O)=C(CSc4nnnn4C)CSC23)c2ccc(O)cc2)C(=O)C1=O (stereo not given)
inactive: Potency [6] | Potency [7] | Potency [8] | Potency [1] | Potency [3] | Potency [4] | Potency (DFO2036) | Potency (PC26)

CCCCN1CC(O)C(O)C(O)C1CO (stereo not given)
inactive: Potency [1] | Potency [3] | Potency [4] | Potency [5] | Potency (DFO2036) | Potency (PC26)

CC[C@@H](C)C(N)C(=O)O (stereo not given in full)
inactive: Potency [1] | Potency [2] | Potency [3] | Potency [4] | Potency (DFO2036) | Potency (PC26)

CC(O)C(N)C(=O)O (stereo not given)
inactive: Potency [2] | Potency [3] | Potency [4] | Potency [5] | Potency (DFO2036) | Potency (PC26)

CO/N=C(/C(=O)N[C@@H]1C(=O)N2C(C(=O)O)=C(CSc3nc(C)c(CC(=O)O)s3)CS[C@H]12)c1csc(N)n1
inactive: Potency [1] | Potency [2] | Potency [4] | Potency [5] | Potency (DFO2036) | Potency (PC26)

COc1cccc2c1C(=O)c1c(O)c3c(c(O)c1C2=O)C[C@@](O)(C(=O)CO)C[C@@H]3OC1CC(N)C(O)C(C)O1 (stereo not given in full)
inactive: Potency [3] | Potency [4] | Potency [9]
active: Potency [1] 50.1 µM | Potency (DFO2036) 2 µM | Potency (PC26) 4.78 µM

CCCCCCCCCCCC(=O)OCC(O)C1OCC(O)C1O (stereo not given)
inactive: Potency [2] | Potency [3] | Potency [4] | Potency (DFO2036) | Potency (PC26)

CCCC(=O)O[C@]1(C(=O)COC(C)=O)CC[C@H]2C3C[C@H](F)C4=CC(=O)C=CC4(C)[C@@]3(F)[C@@H](O)CC21C (stereo not given in full)
inactive: Potency [2] | Potency [3] | Potency [4]

O=C(O)CC(O)CC(O)/C=C/c1c(C2CC2)nc2ccccc2c1-c1ccc(F)cc1 (stereo not given)
inactive: Potency [2] | Potency [3] | Potency [5] | Potency (PC26)

C[S+](C)CC[C@H](N)C(=O)O
inactive: Potency [1] | Potency [2] | Potency [3] | Potency [4] | Potency [5] | Potency (DFO2036) | Potency (PC26)

CC1OC(OCC2OC(Oc3c(-c4ccc(OCCO)c(OCCO)c4)oc4cc(OCCO)cc(O)c4c3=O)C(O)C(O)C2O)[C@@H](O)C(O)C1O (stereo not given in full)
inactive: Potency [6] | Potency [7] | Potency [8] | Potency [1] | Potency [2] | Potency [3] | Potency [4] | Potency [5] | Potency (DFO2036) | Potency (PC26)

C=C[C@H]1CN2CCC1C[C@H]2[C@H](O)c1ccnc2ccc(OC)cc12 (stereo not given in full)
inactive: Potency [2] | Potency [3] | Potency [4]
active: ratio activity, negative = inhibition [5] -10.4% | Potency (PC26) 0.601 µM

CC1(Cn2ccnn2)[C@H](C(=O)O)N2C(=O)C[C@H]2S1(=O)=O (stereo not given in full)
inactive: Potency [1] | Potency [2] | Potency [3] | Potency [4] | Potency (DFO2036) | Potency (PC26)

CCC(C(=O)O)C1OC(C(C)C(O)C(C)C(=O)C(CC)C2OC3(C=CC(O)C4(CCC(C)(C5CCC(O)(CC)C(C)O5)O4)O3)C(C)CC2C)C(C)CC1C (stereo not given)
active: Potency [4] 0.102 µM | Potency [5] 6.3 µM | Potency (PC26) 0.0757 µM
inactive: Potency [1] | Potency [2]

OCCN1CC(O)C(O)C(O)C1CO (stereo not given)
inactive: Potency [6] | Potency [7] | Potency [8] | Potency [2] | Potency [3] | Potency (DFO2036) | Potency (PC26)

CC1OC(OC2CCC3(C)C(CCC4C3CC(O)C3(C)C(C5=CC(=O)OC5)CCC43O)C2)CC(O)C1OC1CC(O)C(OC2CC(O)C(OC3OC(CO)C(O)C(O)C3O)C(C)O2)C(C)O1 (stereo not given)
inactive: Potency [1] | Potency [2] | Potency [3] | Potency [4] | Potency [5] | Potency (DFO2036)

C[C@H]1OC(OC2C(O)[C@@H](O)C(OC3C(O)[C@@H](O)C(O)O[C@@H]3CO)O[C@@H]2CO)[C@H](O)C(O)C1N[C@H]1C=C(CO)[C@@H](O)[C@H](O)C1O (stereo not given in full)
inactive: Potency [1] | Potency [2] | Potency [3] | Potency [4] | Potency [5] | Potency (DFO2036)

CC(=O)OCC(=O)[C@@]1(O)CCC2C3C[C@H](C)C4=CC(=O)C=CC4(C)C3C(O)CC21C (stereo not given in full)
inactive: Potency [3] | Potency [4] | Potency [5] | Potency (DFO2036) | Potency (PC26)

Reference: PubChem BioAssay (NCATS)
